Source: PubChem
HT1080-NT tox: qHTS for induction of synthetic lethality in tumor cells producing 2HG: qHTS for the HT-1080-NT fibrosarcoma cell line; HT-1080-NT fibrosarcoma viability, CellTiter-Glo ATP luminescence, 48 h; Potency, µM (series often up to 46.1 µM), actives largely listed as cytotoxic; hit rate 1.6% among 360,000; AID 686970, 2013;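 also: NT is the 2HG producing partner of a matched IDH1 knockdown line; nearly all actives have a fitted effect of over 55% in size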
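HT-1080-NT fibrosarcoma cells (2HG-overproducing), 750 cells/well in RPMI with 5% FBS, dosed after 2 h and incubated 48 h at 37C. CellTiter-Glo luminescence normalized to DMSO and no-cell wells; concentration-response curves fitted and classed.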
MCF10A rereplic: A quantitative high throughput screen for small molecules that induce DNA re-replication in MCF 10a normal breast cells | MCF 10A DNA re-replication, Hoechst nuclear intensity, 48 h | Potency, µM (top dose mostly 46.1 µM), hits mostly activators | hit rate 2.9% among 350,000 | AID 624296, 2012; also: nearly all actives have a fitted effect of over 50% in size
SW480 rereplic: A quantitative high throughput screen for small molecules that induce DNA re-replication in SW480 colon adenocarcinoma cells; AID 624297, 2012; SW480 DNA re-replication, Hoechst DNA content imaging, 48 h; Potency, µM (highest dose often 46.1 µM), usual class: activators; hit rate 1.8% among 340,000; also: nearly all actives have a fitted effect of over 55% in size
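Cells (250 per well) received 23 nL compound or DMSO by pin tool and were kept 48 hr at 37 C, 5% CO2. Nuclei were then stained with Hoechst for 40 min and scanned for DNA content.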
HT1080 IDH1KD tx: qHTS for induction of synthetic lethality in tumor cells producing 2HG: qHTS for the HT-1080-IDH1KD cell line; hit rate 2% among 360,000; Potency, µM (doses to about 46.1 µM), most hits filed as cytotoxic; HT-1080 IDH1 knockdown viability, ATP luminescence, 48 h
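HT-1080-IDH1KD cells (IDH1 knocked down), 750/well in RPMI with 5% FBS, treated with compound 48 h at 37 degrees C. Viability by CellTiter-Glo luminescence, normalised to DMSO and no-cell wells; concentration-response curves classed.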
KB-3-1 tox: qHTS assay for MDR1-selective chemotherapeutics: Primary screen using the parental adenocarcinoma cell KB-3-1; KB-3-1 viability, CellTiter-Glo ATP luminescence, 72 h; Potency, µM (titrated, usually from 46.1 µM), usual class: cytotoxic; AID 1347075, 2019; hit rate 1.4% among 400,000; also: nearly all actives have a fitted effect of over 60% in size
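Cytotoxicity measured as CellTiter-Glo luminescence after 72 h at 37 C. Compound titrations were pinned onto drug-naive KB-3-1 parental adenocarcinoma cells grown in DMEM with 10% FBS, and normalized data fitted to concentration-response curves.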
KB-V1 cytotox: qHTS assay for MDR1-selective chemotherapeutics: Primary screen using the drug-selected MDR subline cells KB-V1. hit rate 3.4% among 400,000. Potency, µM (series often up to 46.1 µM), hits mostly cytotoxic. AID 1347076, 2019. KB-V1 MDR cells viability, CellTiter-Glo, 72 h; also: nearly all actives have a fitted effect of over 60% in size
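Potencies derive from concentration-effect curves fitted to normalized luminescence (CellTiter-Glo) of KB-V1 cells treated for 72 h at 37 degrees C in phenol-red-free DMEM containing 10% FBS.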
Numbers stand for hits; [ ] = dose if it differs, or a comment. Hits are enriched below; roughly 8% of the tested compounds scored in any of these assays. Calls follow the shape of the dose curve; as a rule, active = well fitted curve in the direction sought with a large enough effect; inconclusive = small, poorly fitted or top-dose-only effect, or another doubt; inactive = no such curve, though single readings can be large; an effect the other way counts as inactive or inconclusive.

Screening O=[N+]([O-])c1nn(-c2ccc3c(c2)OCCO3)n(O)c1=NC1CCN(Cc2ccccc2)CC1 returned HT1080-NT tox inactive, MCF10A rereplic inactive, SW480 rereplic 7.3µM, HT1080 IDH1KD tx inactive, KB-3-1 tox inactive and KB-V1 cytotox inactive.
For COc1ccc(C)cc1-n1nnnc1SCc1cc(=O)n2cc(C)ccc2n1 the results were HT1080-NT tox inactive, MCF10A rereplic inconclusive, SW480 rereplic inactive, HT1080 IDH1KD tx inactive, KB-3-1 tox inconclusive and KB-V1 cytotox 7.3µM.
Screening CCn1c(=O)c2cc(C(=O)N(C)c3cc(C)ccc3OC)sc2c2ccccc21 returned HT1080-NT tox inactive, MCF10A rereplic inconclusive, SW480 rereplic inconclusive, HT1080 IDH1KD tx inactive, KB-3-1 tox inactive and KB-V1 cytotox 23µM.
For Cc1ccc(-n2nc(C)c3c(C)cc(=O)n(CC(=O)Nc4cc(Cl)ccc4C)c32)cc1 the results were KB-3-1 tox inactive and KB-V1 cytotox inactive.
O=C(Nc1ccccc1)N1CCN(Cc2ccc(Cl)cc2)CC1 was read as HT1080-NT tox inactive, MCF10A rereplic inactive, SW480 rereplic inconclusive, HT1080 IDH1KD tx inactive, KB-3-1 tox inactive and KB-V1 cytotox inactive.
Screening CS(=O)(=O)c1ccc2nc(NC(=O)Nc3cccc(Cl)c3)sc2c1 returned HT1080-NT tox inconclusive, MCF10A rereplic inconclusive, SW480 rereplic inactive, HT1080 IDH1KD tx 11.2µM, KB-3-1 tox inactive and KB-V1 cytotox inconclusive.
`C=C1/C(=C\C=C2/CCC[C@]3(C)[C@@H]([C@H](C)CCCC(C)(C)O)CC[C@@H]23)C[C@@H](O)C[C@@H]1O` gave MCF10A rereplic 21.1µM and SW480 rereplic inactive.
COc1ccc(OC)c(CCNC(=O)c2cc3c(=O)oc4ccc(C)cc4c3s2)c1 was read as KB-3-1 tox inactive and KB-V1 cytotox inactive.
`O=C(NCC1CCN(Cc2ccccc2F)CC1)Nc1ccc(F)c(Cl)c1` gave KB-3-1 tox inactive and KB-V1 cytotox inactive.
Screening Cn1ncc([N+](=O)[O-])c1C(=O)Nc1ccc(C2CCCCC2)cc1 returned HT1080-NT tox inactive, MCF10A rereplic inactive, SW480 rereplic 12µM, HT1080 IDH1KD tx inactive, KB-3-1 tox inactive and KB-V1 cytotox inactive.
For O=C(CN1C(=O)C(=O)N(Cc2ccccc2)C1=O)Nc1cc(Cl)cc(Cl)c1 the results were HT1080-NT tox 23µM, MCF10A rereplic inconclusive, SW480 rereplic 18µM, HT1080 IDH1KD tx inconclusive, KB-3-1 tox 23µM and KB-V1 cytotox inconclusive.
O=C(Nc1ccc(F)cc1)c1ccc(S(=O)(=O)NCC2CCCO2)cc1 (centres undefined) was read as HT1080-NT tox inconclusive, MCF10A rereplic inactive, SW480 rereplic inactive, HT1080 IDH1KD tx inactive[9.24 µM], KB-3-1 tox inconclusive and KB-V1 cytotox 13µM.
For Cc1nn(Cc2ccc(C(=O)Nc3ccccc3F)cc2)c(C)c1Cl the results were HT1080-NT tox inactive, MCF10A rereplic 23.1µM, SW480 rereplic inactive, HT1080 IDH1KD tx inactive, KB-3-1 tox inactive and KB-V1 cytotox inactive.
`Cc1cccc(C)c1OCCNC(=O)C(=O)NCc1ccco1` gave HT1080-NT tox 1.6µM, MCF10A rereplic 2.9µM, SW480 rereplic 2.9µM, HT1080 IDH1KD tx 2.6µM, KB-3-1 tox 1.5µM and KB-V1 cytotox inconclusive.
Screening CCc1cccc(C)c1NC(=O)CSc1nnc(-c2cc3cc(Br)ccc3o2)n1CC returned HT1080-NT tox inactive, MCF10A rereplic inconclusive, SW480 rereplic inconclusive, HT1080 IDH1KD tx inactive, KB-3-1 tox inconclusive and KB-V1 cytotox 21µM.
